Test results as given in paper PMC9911399, “Two distinct binding modes provide the RNA-binding protein RbFox with extraordinary sequence specificity”.
Residue numbers refer to the chain shown, from its start. In all, about 16,000 sequences were measured (“ka relative to ugcaugu”: median about 0.096, highest 2% from about 0.35 on). Shown is part of a subset that was picked to be rich in the highest values.

T1: RBFOX1 RRM RbFoxmut (Fox-RRM*) (Homo sapiens, UniProt Q9NWB1 109-208, R118D;E147R;N151S;E152T)
T1 sequence: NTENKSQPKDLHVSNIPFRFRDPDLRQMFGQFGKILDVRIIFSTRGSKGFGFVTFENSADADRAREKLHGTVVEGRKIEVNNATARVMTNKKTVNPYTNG

B1: AGGAUGG (DNA:RNA)
RNA: GGGAGACCGGAAUUCAGAUUGUCCAGGAUGGUUAAAUCCCGUCGUAGCCACCA
DNA 1: CAATCTGAATTCCGGTCTCCC
DNA 2: TGGTGGCTACGACGGGATT
B2: UCGUACU (DNA:RNA)
RNA: B1 RNA with A25U, G26C, A28U, U29A, G30C, G31U
DNA 1: CAATCTGAATTCCGGTCTCCC
DNA 2: TGGTGGCTACGACGGGATT
B3: GGGAUGU (DNA:RNA)
RNA: B1 RNA with A25G, G31U
DNA 1: CAATCTGAATTCCGGTCTCCC
DNA 2: TGGTGGCTACGACGGGATT
B4: GGAUGUU (DNA:RNA)
RNA: B1 RNA with A25G, G27A, A28U, U29G, G30U, G31U
DNA 1: CAATCTGAATTCCGGTCTCCC
DNA 2: TGGTGGCTACGACGGGATT
B5: GGGGAUG (DNA:RNA)
RNA: B1 RNA with A25G, A28G, U29A, G30U
DNA 1: CAATCTGAATTCCGGTCTCCC
DNA 2: TGGTGGCTACGACGGGATT
B6: GGGGGGA (DNA:RNA)
RNA: B1 RNA with A25G, A28G, U29G, G31A
DNA 1: CAATCTGAATTCCGGTCTCCC
DNA 2: TGGTGGCTACGACGGGATT
B7: GAGAUGU (DNA:RNA)
RNA: B1 RNA with A25G, G26A, G31U
DNA 1: CAATCTGAATTCCGGTCTCCC
DNA 2: TGGTGGCTACGACGGGATT
B8: CGGGAUG (DNA:RNA)
RNA: B1 RNA with A25C, A28G, U29A, G30U
DNA 1: CAATCTGAATTCCGGTCTCCC
DNA 2: TGGTGGCTACGACGGGATT
B9: CACAAUA (DNA:RNA)
RNA: B1 RNA with A25C, G26A, G27C, U29A, G30U, G31A
DNA 1: CAATCTGAATTCCGGTCTCCC
DNA 2: TGGTGGCTACGACGGGATT

These binders were tested against T1, RBFOX1 RRM RbFoxmut (Fox-RRM*) (assay: EMSA; HiTS-Eq, 1 nM pool, 10 min; buffer printed only for the single-RNA assays: 10 mM Tris pH 7.5, 150 mM NaCl, 3.4 mM EDTA, 0.001% NP-40, 30 C). Conditions: tags: His6 N-terminal (pET28a); label: 5' 32P.
Summary of the method: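 Purified RbFox RRM, wild type or mutant, was incubated for 10 min in 50 µL with 1 nM of a 5′-radiolabelled RNA pool carrying 7 randomized nucleotides, whose flanks were annealed to DNA oligonucleotides, over a series of increasing protein concentrations. Unbound RNA was resolved on 8% native PAGE, cut out, reverse-transcribed, barcoded by PCR and sequenced on an Illumina HiSeq 2500. Relative association constants were derived from changes in read counts for each RNA species versus the control reaction and normalised to the cognate motif.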

Row | Binder | binding signal
1 | B1 | 0.177 KA relative to UGCAUGU
2 | B2 | 0.0912 KA relative to UGCAUGU
3 | B3 | 0.373 KA relative to UGCAUGU
4 | B4 | 0.213 KA relative to UGCAUGU
5 | B5 | 0.612 KA relative to UGCAUGU
6 | B6 | 0.082 KA relative to UGCAUGU
7 | B7 | 0.15 KA relative to UGCAUGU
8 | B8 | 0.296 KA relative to UGCAUGU
9 | B9 | 0.084 KA relative to UGCAUGU
